Bioassay records (PubChem)
Pf apPOL block: Pf-apPOL inhibitors, biochemical, fluorescence; 210,000 tested, 0.25% active; Recombinant Pf-apPOL, molecular beacon fluorescence, 1.5 h; inhibition, % at 10 µM; Plasmodium falciparum apicoplast DNA polymerase (apPOL)
mHTT-CaM PPI inh: mutant huntingtin-calmodulin interaction inhibitors – biochemical, AlphaScreen, primary screen; P42858; AlphaScreen His-mHTT/GST-CaM binding, luminescence; inhibition, % at 15 µM; 190,000 tested, 3.6% active
Numbers stand for hits; i = inactive; nt = no result shown; ! = a repeat was not active. Rows were chosen to be rich in hits. Some 3.6% of all compounds tested hit in one or more screens of this group. No stated cut-off is given here; in the data, active means inhibition above about 50%; inactive means the rest.

SMILES	Pf apPOL block	mHTT-CaM PPI inh
COc1cc(-c2ncnn2-c2cccc(Cl)c2C)cc(OC)c1OC	i	i
CC(C)(C)c1ccc(/C=C2\C(=O)Nc3ccc(Cl)cc32)cc1	i	60.0
COc1cc(OC)c2ccc(=O)oc2c1C(CCN1CCCC(C)C1)c1ccc(N(C)C)cc1 (stereo not given)	i	54
Cc1cc(C)c(NC(=O)C23CCC(C)(C(=O)O2)C3(C)C)c([N+](=O)[O-])c1 (stereo not given)	i	i
CC(=O)N1N=C(c2c(-c3ccccc3)c3cc(Cl)ccc3[nH]c2=O)CC1c1ccccc1F (stereo not given)	i	i
CCn1c(C2CCN(C(=O)c3ccc(OC)nc3)C2)nc2cccnc21 (stereo not given)	i	i
COc1cc(/C=C2\C(=O)NC(=O)N(c3ccc(C)cc3)C2=O)cc([N+](=O)[O-])c1O	i	i
COc1ccc(C2C3=C(CC(C)(C)CC3=O)OC3=C2C(=O)CC(C)(C)C3)cc1OC	i	i
CC(C)n1c(=O)c(NCc2ccc(F)c(Cl)c2)nc2ccncc21	i	87
CCn1cc(NC(=O)NCCc2c[nH]c3ccccc23)c2ccccc21	i	72.2
O=C(CN1C(=O)S/C(=C\c2ccc(Br)cc2)C1=O)Nc1ccc(O)cc1	i	52.0
Cc1ccc(C(=O)N2CCC(n3c(-c4ccco4)nc4cccnc43)C2)cc1C (stereo not given)	i	72
COc1ccc(N=Cc2c(Nc3ccc(Cl)cc3)nc3c(C)cccn3c2=O)cc1	i	i
CCN(CC)c1ccc(NC(=O)c2cnccn2)cc1	i	60
CCOC(=O)Cc1csc(N=CNO)n1	i	nt
Nc1nc2c(nc(N=Nc3c(O)[nH]c4ccccc34)n2C2OC(CO)C(O)C2O)c(=O)[nH]1 (stereo not given)	nt	63.3
COCCN=C1Nc2ccccc2NC12CCCN(C(=O)c1ccncc1)C2 (stereo not given)	i	i
O=[N+]([O-])c1ccc(Sc2cccs2)c([N+](=O)[O-])c1	nt	64.4
CC(=O)Nc1cc(C(=O)NCc2ccccc2Br)c2ccc(C)nc2c1	i	55
CN(C)C1=C(Nc2cccc(Cl)c2)C(=O)c2ccccc2C1=O	i	57
CC(=O)N1CCN(CC(=O)N2N=C(c3cccc(C)c3)CC2c2ccc(C)cc2)CC1 (stereo not given)	i	81.7
Cc1noc(C2(NC(=O)c3ccc(C(C)(C)C)cc3)CCCCC2)n1	i	i
Cc1nc(C)c(-c2csc(Nc3cccc(C(=O)O)c3)n2)s1	i	i
CC1(C)CC(=O)C2=C(C1)Nc1ccccc1NC2c1ccc(-c2ccc([N+](=O)[O-])cc2Cl)o1 (stereo not given)	i	i
CS(=O)(=O)c1cccc(C(=O)Nc2nnc(-c3ccno3)o2)c1	i	94.7
SMILES	Pf apPOL block	mHTT-CaM PPI inh
COc1ccc(NC(=O)c2oc3ccc(S(=O)(=O)N4CCCC4)cc3c2C)cc1Cl	i	i
O=C1S/C(=C\c2ccc(O)cc2)C(=O)N1c1ccccc1	i	i
Cn1c(=O)n(Cc2ccc(Cl)c(Cl)c2)c2ccccc21	i	78
O=C(Nc1nnc(C2CC(=O)N(c3ccccc3)C2)o1)c1cccs1 (stereo not given)	i	55.5
CCN1c2cc(C)ccc2-n2cccc2C12CCN(C(=O)c1ccc(F)cc1)CC2	i	85
CC(=O)N1CCCC1c1nc2cc(-c3ccc(N(C)C)cc3)ccc2o1 (stereo not given)	i	85.6
O=C(Cc1cccc(Cl)c1)N1CCN(c2nc(CN3CCOCC3)cs2)CC1	i	i
COc1ccc(C2=NC3(CCCCCC3)N(CC(=O)Nc3ccc(Cl)cc3)C2=O)cc1	i	90
Cc1cccc(N2CCN(C(=O)c3cn4cccc(C)c4n3)CC2)c1	i	i
COc1ccccc1NC(=O)c1ccc2nc(-c3ccccc3)cn2c1	i	i
COc1ccc(-n2c(NN)nc3sc4c(c3c2=O)CCCC4)cc1	i	61
CN1CCN(C(CNC(=O)NCc2cccs2)c2ccc(F)cc2)CC1 (stereo not given)	i	i
COc1cccc(-c2nc(-c3ccc4ncn(C)c4c3)no2)c1	i	i
O=C(Nc1ccccc1[N+](=O)[O-])c1cc(I)ccc1Cl	i	i
Cc1cc(C(=O)N2CCC3(C2)NCc2ccccc2NC3=NC2CCCC2)nn1C (stereo not given)	i	i
COc1cc(C=O)ccc1OCCOc1c(C)cc(C)cc1C	i	i
CC(C)N(Cc1c[nH]c2ccccc12)C(=O)Nc1ccc(Cl)c(Cl)c1	i	68.0
COc1ccc(-n2c(CCC(=O)O)ccc2-c2cccs2)c(OC)c1	i	55
Cc1ccc(C(=O)N2CCCCC2CCN(C)C)s1 (stereo not given)	i	i
Cc1nc(C(=O)NCc2cccnc2)c(C)n1C1CCN(C)CC1	i	i
Cc1ccc(-n2c(SCc3ccccc3)nc3[nH]ncc3c2=O)cc1	i	i
O=C(CSc1ccccc1)Nc1nnc(-c2cc(Cl)sc2Cl)o1	i	i
C=CCn1c(-c2ccc(OC)c(OC)c2)csc1=Nc1ccccn1	i	i
CC1CCC2(CC1)SCC(=O)N2c1ccc(Br)cc1 (stereo not given)	i	i
Cc1cccc(N2C(N)=C(C#N)C(c3ccsc3)C3=C2CCCC3=O)c1 (stereo not given)	i	i
SMILES	Pf apPOL block	mHTT-CaM PPI inh
COc1cccc(-c2nc(C3CCN(C(=O)c4cccc(N(C)C)c4)CC3)no2)c1	i	53
c1ccc(CCNc2ncnc3ccccc23)cc1	i	i
Oc1ccc(C=Nc2ccc(-c3ccccc3)cc2)cc1	i	i
Cc1[nH]nc2nc(SCC(=O)N3CCCC3)n(-c3cccc(Cl)c3)c(=N)c12	i	i
COc1ccc(C(=O)N2CCOCC2)c(OC)c1	i	i
O=C(Nc1cccc(F)c1)N1CC2CCCN2c2ccccc21 (stereo not given)	i	i
O=C1CC2(CCN(C(=O)Cc3cccs3)CC2)Oc2ccccc21	i	i
Cc1ccc(S(=O)(=O)N2CCC(CN3CCC(C)CC3)CC2)cc1C	i	i
Cc1cccc(C2=NN(c3ccc(Br)cc3)[C@@H](C(=O)N3CCOC3=O)[C@@H]2C)c1	i	i
COc1cc(-c2ccc(/C=C(\C#N)c3nc4ccc(C)cc4[nH]3)o2)c(OC)cc1Cl	i	i
COc1ccc(N2C(=O)/C(=C/c3cccs3)N=C2c2ccc(Cl)cc2)cc1	i	i
COc1ccccc1C1N(c2ccc(Cl)c(Cl)c2)C(=O)C2CCCN21 (stereo not given)	i	100
COc1ccc(NC(=O)c2c(Cl)cc(Cl)nc2Cl)cc1	i	i
COC(=O)c1sccc1S(=O)(=O)NNC(=O)c1cnn(-c2ccc(Cl)cc2)c1C(F)(F)F	i	nt
COc1ccc(/C=C(\C#N)c2nn(CCO)c(N)c2C#N)c(OC)c1	i	i
Cc1cccc(N2CCN(Cc3ccnc4ccccc34)CC2)c1C	i	i
Cn1c(=O)c(NCCc2ccc(Cl)cc2)nc2ccncc21	i	i
C=CCSc1nnc(-c2ccccc2N)c(=O)[nH]1	i	99!
N#CC1=C(N)SC(N)=C(C#N)C1c1ccncc1	nt	i
CC1=C(C(=O)Nc2ccccn2)C(c2cccc(Br)c2)n2ncnc2N1 (stereo not given)	i	i
CS(=O)(=NC(=O)Nc1ccccc1)c1cccs1 (stereo not given)	i	nt
COc1ccccc1NC(=O)CN1C(=O)C2C3c4ccccc4C(c4ccccc43)C2C1=O (stereo not given)	i	i
